Screens deposited in PubChem BioAssay by National Center for Advancing Translational Sciences (NCATS).
FLuc modulator = qHTS profiling assay for firefly luciferase inhibitor/activator using purifed enzyme and Km concentrations of substrates (counterscreen for miR-21 project) | AID 588342, 2011 | Potency, µM (highest dose often 57.5 µM), usual class: inhibitors | hit rate 6.9% among 360,000 | Luciferin 4-monooxygenase (Photinus pyralis), P08659 | purified FLuc, Km substrates, luminescence inhibition; note: nearly all actives have a fitted effect of over 55% in size
Target sequence (P08659 whole entry, looked up): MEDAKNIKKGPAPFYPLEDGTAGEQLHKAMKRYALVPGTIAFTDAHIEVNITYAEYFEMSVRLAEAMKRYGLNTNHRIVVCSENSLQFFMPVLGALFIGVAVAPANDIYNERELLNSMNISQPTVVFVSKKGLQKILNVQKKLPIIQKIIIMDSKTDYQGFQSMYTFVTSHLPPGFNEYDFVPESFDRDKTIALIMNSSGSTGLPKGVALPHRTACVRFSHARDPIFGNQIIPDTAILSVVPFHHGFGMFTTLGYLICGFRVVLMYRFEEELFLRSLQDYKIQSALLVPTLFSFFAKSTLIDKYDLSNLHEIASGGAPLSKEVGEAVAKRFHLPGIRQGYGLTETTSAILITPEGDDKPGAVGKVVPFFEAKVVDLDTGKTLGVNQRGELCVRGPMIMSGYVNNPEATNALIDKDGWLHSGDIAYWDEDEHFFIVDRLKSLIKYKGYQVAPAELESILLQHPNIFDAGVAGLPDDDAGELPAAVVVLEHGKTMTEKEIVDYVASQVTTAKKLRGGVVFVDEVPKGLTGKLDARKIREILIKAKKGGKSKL
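Purified P. pyralis luciferase, 10 nM final, with Km-level 10 uM D-luciferin and 10 uM ATP in 50 mM Tris acetate pH 7.5, 10 mM Mg acetate, 0.01% Tween-20, 0.05% BSA; 6-point qHTS titration about 60 µM downward; luminescence read.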
SMN2 splice enh = qHTS Assay for Enhancers of SMN2 Splice Variant Expression; hit rate 2.8% among 210,000; Potency, µM (titrated, usually from 46.1 µM), usual class: activators; HEK293 SMN2-luciferase splicing reporter, luminescence, 30-36 h; note: nearly all actives have a fitted effect of over 55% in size
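HEK293 cells carry an SMN2 minigene-luciferase reporter in which exon 7 inclusion puts luciferase in frame. Cells were seeded at 2000 cells/well, attached for 10-12 hours, then exposed to compounds for 30-36 hours at 37C before ONE-Glo luminescence.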
Rab9 promoter act = qHTS Assay for Rab9 Promoter Activators. Huh7 Rab9 promoter-luciferase reporter, luminescence, 24 h. Potency, µM (titrated, usually from 9.22 µM), actives largely listed as activators. hit rate 2.8% among 320,000; note: nearly all actives have a fitted effect of over 60% in size
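Huh7 cells stably carrying Rab9 promoter–luciferase reporter, plated 1500 cells/well, compound added after 2 h and incubated 24 h at 37 °C; luciferase luminescence then read after 10 min with detection reagent.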
p53 reactivation = qHTS assay for re-activators of p53 using a Luc reporter; Potency, µM (series often up to 92.2 µM), hits mostly activators; H1299 p53-A138V BP100-luciferase reporter, luminescence, 24 h; hit rate 0.063% among 320,000; note: nearly all actives have a fitted effect of over 45% in size
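H1299 (p53-null), stable ts p53-A138V + BP100-Luc; 1000 cells/well, Opti-MEM/10% FBS; cpd 4 pt, 1:5; 24 h, 37 deg C, 5% CO2; detection reagent 10 min RT; luminescence.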
NPC1 prom act = qHTS Assay for NPC1 Promoter Activators; Huh7 NPC1 promoter luciferase reporter, 24 h; Potency, µM (titrated, usually from 9.22 µM), actives largely listed as activators; hit rate 2.4% among 320,000; note: nearly all actives have a fitted effect of over 60% in size
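Luminescence from an NPC1 promoter-driven luciferase reporter in stably transfected Huh7 cells was measured after 24 h compound treatment at 37 °C, followed by 10 min ambient incubation with luciferase detection reagent.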
ELG1 genotoxic = qHTS screen for small molecules that induce genotoxicity in human embryonic kidney (HEK293T) cells expressing luciferase-tagged ELG1; HEK293T ELG1-luciferase reporter, luminescence, 16 h; Potency, µM (series often up to 46 µM), most hits filed as activators; hit rate 1.3% among 330,000; note: nearly all actives have a fitted effect of over 60% in size
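Quantitative HTS format in 1536-well plates. HEK293T ELG1-luciferase reporter cells receive test compound and are incubated 16 hr at 37 °C, 5% CO2; ONE-Glo added, 30 min room temperature, then luminescence read.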
Hits are given with their value; - = inactive; ? = inconclusive; . = no result shown; [ ] = dose if it differs, or a comment. Rows were chosen to be rich in hits. Some 7.4% of all compounds tested hit in one or more screens of this group. Calls come from the whole dose curve; as a rule, active = well fitted curve in the direction sought with a large enough effect; inconclusive = small, poorly fitted or top-dose-only effect, or another doubt; inactive = no such curve, though single readings can be large; an effect the other way counts as inactive or inconclusive.

SMILES | FLuc modulator | SMN2 splice enh | Rab9 promoter act | p53 reactivation | NPC1 prom act | ELG1 genotoxic
COCCN1Cc2c(sc(C)c2C)N(C(=O)c2ccccc2)C1 | 19µM | - | - | ? | ? | -
c1cc(C2CCN(Cc3nc(-c4ccc5c(c4)OCO5)no3)CC2)ccn1 | - | . | - | - | - | -
O=C/C=C/c1c(-c2ccccc2)cc2oc3ccccc3cc1-2 | ? | . | - | - | ? | -
N/C(=N\OC(=O)COc1ccccc1Cl)c1ccc(Cl)cc1 | ? | ? | - | ? | - | ?
O=C(N[C@@H](Cc1ccccc1)C(=O)O)c1ccccc1 | . | - | . | . | . | .
Cc1oc2ccc(O)c(CN3CCN(Cc4ccccc4)CC3)c2c1C(=O)Nc1ccccc1 | - | - | . | . | . | .
CC(=O)c1cccc(NC(=O)C(=O)Nc2cccc3ccccc23)c1 | ? | . | 2.5µM | - | ? | -
CN(C)c1ccc(C2N([C@H](C#N)c3ccc(N(C)C)cc3)CCCN2[C@@H](C#N)c2ccc(N(C)C)cc2)cc1 (some centres undefined) | . | -[9.22 µM] | . | . | . | .
O=C(N/N=C/c1ccc2c(c1)OCO2)c1ccc2ccccc2n1 | 3µM | - | - | - | - | ?
CC(=O)Nc1cccc(NC(=O)CSc2nccn2C2CCCC2)c1 | - | . | . | . | . | .
CCN1C(=O)c2ccccc2Sc2ccc(NC(=O)COc3ccc(Cl)cc3)cc21 | - | . | . | . | . | .
O=C(Nc1ccc(Br)cc1)Nc1ccccc1F | 4.78µM | . | 2.82µM | - | 1.58µM | ?
CC(=O)Nc1cccc(NC(=O)CCN2C(=O)c3ccccc3S2(=O)=O)c1 | - | . | - | - | - | -
Cc1cccc(NC(=O)Cn2c(=O)n(Cc3ccc4c(c3)OCO4)c(=O)c3oc4ccccc4c32)c1C | - | . | . | . | . | .
COc1cc(O)cc2occ(-c3ccc(O)cc3)c(=O)c12 | ? | . | - | - | - | -
CCOC(=O)N1CCc2c(sc(NCc3cccc(F)c3)c2C(=O)Nc2ccc(OCC)cc2)C1 | 23.9µM | . | . | . | . | .
O=C(Cc1cccc2ccccc12)Nc1nc2ccccc2[nH]1 | - | - | - | - | - | -
Nc1c(-c2n[nH]c(=S)n2-c2ccc(Cl)cc2Cl)cnn1-c1ccccc1 | - | . | - | - | - | -
CCn1nc(C)cc1C(=O)N1CCc2c([nH]c3ccccc23)C1c1cc(F)ccc1F (centres undefined) | 21µM | . | ? | - | ? | ?
Cc1nc2cc(NC(=O)Nc3cccc4ccccc34)ccc2n1C | 0.95µM | 4µM | 0.89µM | - | 3.2µM | ?
COc1ccc(C(=O)COC(=O)c2cc(-c3cccs3)nc3ccccc23)cc1 | 2.7µM | - | . | . | . | .
C=CCn1c(C)cc(C(=O)CSc2nc3ccccc3c(=O)[nH]2)c1C | 9.5µM | - | 0.79µM | - | ? | 2.9µM
N#CCC(=O)N1CC2(CC(c3cccc(NC(=O)COc4ccc(Cl)cc4)c3)=NO2)C[C@@H]1C(N)=O (some centres undefined) | 15.1µM | . | - | - | - | -
CCOc1ccc(C(=O)Nc2nc(C)c(C(=O)OC)s2)cc1 | 0.757µM | . | ? | - | ? | 20.6µM
CCOc1ccccc1NC(=O)c1c(NC(=O)c2cccc(C)c2)sc2c1CCCC2 | - | - | . | . | . | .
SMILES | FLuc modulator | SMN2 splice enh | Rab9 promoter act | p53 reactivation | NPC1 prom act | ELG1 genotoxic
S=C(c1ccccc1)N1CCSCC1 | - | . | - | - | - | -
O=C(Nc1nc2ccccc2[nH]1)c1ccccc1OC(F)F | 0.95µM | . | 0.5µM | - | 0.79µM | ?
COc1ccccc1Cn1c(CNS(=O)(=O)c2ccccc2Cl)nc2cccnc21 | - | . | . | . | . | .
O=C1CCCC(O)=C1N=Nc1ccc2c(c1)OCO2 | 9.53µM | 15.8µM | 3.16µM | ? | ? | 16.4µM
CC(=O)c1ccc(N2CCN(C(=O)C3CCN(S(=O)(=O)c4cccc5nonc45)CC3)CC2)cc1 | - | . | . | . | . | .
CS(=O)(=O)N1CCN(c2ccc(NC(=O)c3ccc(Br)o3)cc2)CC1 | - | 7.08µM | 3.16µM | ? | 2.82µM | 1.46µM
CSc1cccc(-n2cc(-c3ccc4c(c3)OCO4)[nH]c2=O)c1 | 21.3µM | ? | ? | ? | - | ?
COc1ccc2cc3cc(C(=O)N4CCN(c5ccccn5)CC4)oc3nc2c1 | 19µM | . | - | - | - | -
